Data on 18 compounds can be found in PubChem BioAssay AID2318 (National Center for Advancing Translational Sciences (NCATS), 2010).

Some of the results follow. A call without a number means that no potency is given here. Results filed as inconclusive are left out. Calls of active or inactive are those of the source. Calls follow the shape of the full dose curve.
Potency is read from the fitted curve at half-maximal effect.

A short description of this test: Cycloheximide Counterscreen for Small Molecule Inhibitors of Shiga Toxin (Confirmatory). The following applies: protein synthesis reporter, Shiga toxin assay; series mostly up to 38.3 µM.
Consider `O=C(COC(=O)c1cccs1)Nc1ccccc1Cl`, for which the Potency result is “inactive”. The same measure for `CC(=O)c1ccc(N2CCN(C(=O)c3ccc4nc[nH]c4c3)CC2)cc1`: “inactive”. The same measure for `COc1ccc(C(=O)Nc2ccccc2C(=O)NCc2ccco2)cc1`: “inactive”; for `O=C(c1cc(-c2cccc(O)c2)on1)N1CCc2ccccc2C1`: “inactive”; for `COc1ccccc1N1N=C(c2cccs2)CC1c1ccccc1` (stereo not drawn): “inactive”. To `CCN1CCN(Cc2c(O)ccc3c(=O)c(-c4ccc(OC)c(OC)c4)c(C(F)(F)F)oc23)CC1` belongs “inactive”.

`Nc1nonc1C(=O)NCCc1ccccc1`: the Potency entry was “inactive”. As for `COc1ccc(-c2noc(COc3ccc(Cl)c(C)c3)n2)cc1`, the Potency entry is “inactive”. To `Cc1cc(C(=O)COC(=O)C2CC2)c(C)n1-c1ccc(F)cc1` belongs 2 µM (active); to `CSCc1cc(N2CCOCC2)nc(SCc2ccc(Cl)cc2Cl)n1`, “inactive”; to `COc1ccc(N(CCC#N)S(=O)(=O)c2ccc(Cl)cc2)cc1`, “inactive”.

As to `Cc1ccc(-c2cc(C(=O)N3CCc4ccccc4C3)no2)cc1`, the Potency entry is “inactive”.

For `C=CCNC(=O)c1ccc(C)c(Br)c1`, the Potency entry is “inactive”. The same measure for `CN(Cc1nc2ccc(F)cc2[nH]1)Cc1nc(CC2CC2)no1`: “inactive”; for `COc1ccc(S(=O)(=O)Nc2ccc3c(c2)OCO3)cc1Cl`: “inactive”; for `CCCc1nc2ccccc2c(=O)n1NC(=O)c1c(O)c2ccccc2[nH]c1=O`: “inactive”.

In the case of `CCOc1ccc(NC(=O)Nc2ccc(N(C)C(C)=O)cc2)cc1`, the Potency result is “inactive”. To `Cc1nc(SCC(=O)Nc2cc(C)on2)c2c3c(sc2n1)CCCC3` belongs “inactive”.
